The list is not random: actives were taken first. Their share in the collection is about 11%.
HADH2 inh – blocks human hydroxyacyl-CoA dehydrogenase type II; Potency, µM (doses to about 57.1 µM), for the others: at the highest dose activity change, negative = inhibition, hits mostly inhibitors; AID 886; Q99714; recombinant HADH2, NADH fluorescence, beta-hydroxybutyryl-CoA; actives 3.4% (n = 73,000); note: nearly all actives have a fitted effect of over 60% in size
Target sequence (Q99714 whole entry, looked up, one chain of several): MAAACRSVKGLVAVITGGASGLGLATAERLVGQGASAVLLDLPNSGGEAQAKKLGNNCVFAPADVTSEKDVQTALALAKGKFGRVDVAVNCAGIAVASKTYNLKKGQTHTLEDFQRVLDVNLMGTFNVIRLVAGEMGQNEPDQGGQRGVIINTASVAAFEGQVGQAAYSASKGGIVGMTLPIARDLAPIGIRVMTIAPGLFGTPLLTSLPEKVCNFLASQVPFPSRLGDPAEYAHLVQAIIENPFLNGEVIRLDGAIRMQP
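Buffer 100 mM Tris-HCl pH 9.0/0.01% Tween-20; HADH2 20 nM; NAD+ 1 mM; beta-hydroxybutyryl-CoA 90 uM (all final). 15 min cpd preincubation, RT.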
HSD17B inhib – HSD17B dehydrogenase inhibition; Q99714; recombinant HSD17B10, NADH fluorescence kinetic; Potency, µM (highest dose often 57.1 µM), for the others: at the top dose activity change, negative = inhibition, usual class: inhibitors; actives 7.6% (n = 75,000);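 note: the protocol describes HADH2 (HSD17B10) and not the HSD17B4 of the title; nearly all actives have a fitted effect of over 70% in size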
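Activity followed as NADH fluorescence increase (ex 360, em 450 nm) every 30 seconds for 4 min, using final 90 uM beta-hydroxybutyryl CoA and 1 mM NAD+. Recombinant His-tagged enzyme, 20 nM, pH 9.0 Tris buffer, 15 min compound preincubation.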
ERK AVP block – blocks ERK signaling stimulated by vasopressin; HEK293-V1b, vasopressin-stimulated pERK AlphaScreen; Potency, µM (titrated, usually from 57.5 µM), for inactives: top-dose activity, negative = inhibition, most hits filed as inhibitors; AID 995; actives 0.99% (n = 72,000); note: nearly all actives have a fitted effect of over 55% in size
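V1b-HEK293 cells; cpd 30 min 37C; 25 nM vasopressin 5 min; lyse 10 min; AlphaScreen beads 5 hr RT. Normalized to DMSO basal and 25 nM vasopressin; AC50 by Hill fit.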
FLuc inh – blocks Photinus pyralis firefly luciferase activity; P08659; purified firefly luciferase, luminescence, 8 min; Potency, µM (titrated, usually from 57.1 µM), inactives show top-dose activity change, negative = inhibition, most hits filed as inhibitors; actives 2.2% (n = 72,000); note: nearly all actives have a fitted effect of over 40% in size
Target sequence (P08659 whole entry, looked up): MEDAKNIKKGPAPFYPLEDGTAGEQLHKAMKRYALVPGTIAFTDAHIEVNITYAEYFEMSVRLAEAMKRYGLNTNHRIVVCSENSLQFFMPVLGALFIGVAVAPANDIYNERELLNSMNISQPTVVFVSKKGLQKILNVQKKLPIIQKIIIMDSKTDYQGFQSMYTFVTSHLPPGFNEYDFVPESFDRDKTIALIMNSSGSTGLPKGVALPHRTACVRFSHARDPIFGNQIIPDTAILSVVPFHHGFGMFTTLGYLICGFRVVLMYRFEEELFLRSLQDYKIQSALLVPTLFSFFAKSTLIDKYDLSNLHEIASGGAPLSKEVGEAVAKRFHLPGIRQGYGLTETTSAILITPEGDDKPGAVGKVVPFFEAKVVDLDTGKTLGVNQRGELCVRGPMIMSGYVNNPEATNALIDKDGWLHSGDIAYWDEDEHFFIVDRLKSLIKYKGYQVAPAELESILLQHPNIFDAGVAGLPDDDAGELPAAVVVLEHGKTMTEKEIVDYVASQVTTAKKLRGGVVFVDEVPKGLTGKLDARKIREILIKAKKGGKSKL
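Firefly luciferase (PKLight detection mix) with 10 uM ATP in pH 7.2 imidazole buffer (KCl, MgCl2, Tween 20, BSA). Compounds tested across a concentration series (qHTS). Luminescence read after 8 min at ambient temperature.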
15-hLO inh – 15-hLO (ALOX15) enzyme inhibition | Potency, µM (titrated, usually from 57.1 µM), without a hit: top-dose activity change, negative = inhibition, most hits filed as inhibitors | actives 1.4% (n = 74,000) | purified 15hLO-1, xylenol orange hydroperoxide absorbance; note: nearly all actives have a fitted effect of over 55% in size
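40 nM 15hLO-1 + cpd, 15 min RT; start w/ 50 uM AA (final), 6 min RT; stop/detect w/ 200 uM XO + 300 uM Fe(II) in 50 mM H2SO4, 30 min; A573/A405. Buffer 25 mM Hepes pH 7.5, 0.01% Triton X-100. No-enzyme wells as negative control.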
Bst PK mod – pyruvate kinase (B. stearothermophilus) modulation. purified pyruvate kinase, luminescence ATP production; ribose 5-phosphate activator present at AC10. Potency, µM. actives 1.2% (n = 51,000). AID 361; in the data active = potency below about 11 µM; inconclusive = mostly about 12 µM to 25 µM;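 the screen sought inhibitors and activators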;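 note: scaled between full activation by ribose 5 phosphate and full inhibition by luteolin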
* marks the source's active call; other numbers are inactive results; i = inactive; u = inconclusive; x = no result shown; ! = not confirmed by another sample; [ ] = remark or other dose. Unless noted, calls come from the whole dose curve; as a rule, active = well fitted curve in the direction sought with a large enough effect; inconclusive = small, poorly fitted or top-dose-only effect, or another doubt; inactive = no such curve, though single readings can be large; an effect the other way counts as inactive or inconclusive. Unless noted, % is set by controls: 0 for no effect and ±100 for the full control effect; potency is the fitted concentration of half-maximal effect.

SMILES | HADH2 inh | HSD17B inhib | ERK AVP block | FLuc inh | 15-hLO inh | Bst PK mod
CCc1ccc2oc(=O)cc(CN3CCOCC3)c2c1 | 0% | u | 33% | 2% | 6% | >57
Cc1cc(N=Cc2c(CO)cnc(C)c2O)c(N=Cc2c(CO)cnc(C)c2O)cc1C.[Zn] | 0%[11.4 µM] | u | 15%[11.5 µM] | 0%[11.4 µM] | u | x
CC(=O)Nc1ccc(-c2cc(C(=O)O)c3cc4ccccc4cc3n2)cc1 | -16%[11.4 µM] | 4µM* | -5%[11.5 µM] | -13%[11.4 µM] | 0%[11.4 µM] | x
COC(=O)N1CCC2(CC1)CN(c1ccccn1)C2 | -23% | 32µM* | -11% | 0%[11.4 µM] | 12% | x
C#CCCCO/N=C1/C[C@@H](O)[C@@H](O)[C@@H]2[C@@H]3C(=O)N(C(C)(C)C)C(=O)[C@H]3CC[C@@H]12 | -1%[11.4 µM] | 3%[11.4 µM] | 24%[11.5 µM] | 2%[11.4 µM] | 5%[11.4 µM] | x
NS(=O)(=O)c1cc(C(=O)O)cc(N2CCCC2)c1Oc1ccccc1 | 14%[25.6 µM] | 13µM* | -3%[25.7 µM] | -2%[25.5 µM] | 10%[25.6 µM] | x
Cc1cc2nc(-c3ccc(NC(=O)C(C)C)cc3)oc2cc1C | 28% | 2µM* | 2% | -1% | 3% | x
COCCn1c(=O)c(-c2ccccc2)nc2cnc(Nc3ccccc3)nc21 | 1% | -26% | -8% | 1%[11.4 µM] | -2% | x
CCCCCCC/C=C/C1=CC2(C)CC1(C)C(CCCCCCC)CC2=O (stereo not given) | -19%[11.4 µM] | -5%[11.4 µM] | 8%[11.5 µM] | x | 3%[11.4 µM] | x
O[C@H](CN1CCN(c2cccc(Cl)c2)CC1)C(c1ccccc1)c1ccccc1 | 12% | 5% | -6% | -1% | u | x
Cc1cccc(CNc2ncnc3ccc(-c4ccccc4C#N)cc23)c1 | -6% | 25µM* | -20% | 1%[2.29 µM] | 3% | x
COc1ccc(C)cc1NC(=O)c1cnc2sccn2c1=O | -20% | 25µM* | x | -1% | -1% | x
COc1ccc(-c2csc(N3CCN(C(=O)c4ccco4)CC3)n2)cc1 | -9% | -9% | 10µM* | -21% | u | x
O=c1n(CCCN2CCN(c3cccc(Cl)c3)CC2)nc2ccccn12 | u | 25µM* | 9% | -1%[25.5 µM] | -7% | >26
Cc1ccc(CNc2ncnc3c2cnn3-c2ccccc2)cc1 | -8% | 2% | x | x | -1% | x
CN(C)CCN(C)C(=O)c1ccc(-n2c(=O)c(=O)[nH]c3ccccc32)cc1 | -13% | -7% | x | x | -7% | x
CCCCCCCC1=CC2=CC(=O)C(C)(O)C(=O)C2=CN1CCCC (stereo not given) | 6%[11.4 µM] | 2%[11.4 µM] | -16%[11.5 µM] | x | -9%[11.4 µM] | x
COCc1cc(C)nc2sc(C(=O)Nc3nccs3)c(N)c12 | 7.9µM* | -21% | x | -13% | u | x
CN(C)c1ncc2nc(-c3cccs3)c(=O)n(-c3ccccc3)c2n1 | 34% | 20µM* | -18% | 1%[11.4 µM] | -5% | x
Nc1nc2ncc(CNc3ccc(C(=O)N[C@@H](CCC(=O)O)C(=O)O)cc3)nc2c(=O)[nH]1 | -15%[25.6 µM] | 25µM* | u | 14%[25.5 µM] | 8%[25.6 µM] | x
COc1ccc2nc3oc(C(=O)NCc4cccs4)cc3cc2c1 | -18% | 13µM* | 6% | -1% | -2% | >57
COC(=O)Cn1c(=O)cnc2ccccc21 | 21% | u | 2% | 2% | 2% | >57
Cc1ccccc1OCC1CO1 (stereo not given) | 2% | 3% | 5% | x | -1% | x
Cn1c(-c2ccc3c(c2)OCO3)cc(=O)c2ccccc21 | -4%[25.6 µM] | 13µM* | 0%[25.7 µM] | 0%[25.5 µM] | 4%[25.6 µM] | x
CCOC(=O)OCC1OC(C#Cc2ccc(C)cc2C)C=CC1OC(=O)OCC (stereo not given) | -16%[11.4 µM] | -7%[11.4 µM] | 5%[11.5 µM] | x | -1%[11.4 µM] | x
SMILES | HADH2 inh | HSD17B inhib | ERK AVP block | FLuc inh | 15-hLO inh | Bst PK mod
O=C(N1CCN(CCO)CC1)N1c2ccccc2C=Cc2ccccc21 | 15% | 13% | 0% | -1% | 0% | >57
CN1CCN(C(=O)c2cc3nc(-c4ccc(Cl)cc4)cc(C(F)(F)F)n3n2)CC1 | 2%[11.4 µM] | 25µM* | -21% | 0% | 5%[11.4 µM] | x
COc1cccc(C=Nc2ccc3c(c2)OCCO3)c1O | -9% | 1% | -10% | 4µM* | -4% | u
NC(=O)CSc1nc(N)c2c3c(sc2n1)CCCCC3 | x | x | x | 13µM* | x | 11*
O=C1c2ccccc2-c2n[nH]c3cccc1c23 | u | 12% | 10µM* | 0% | -19%[25.6 µM] | x
CCOC(=O)c1c(CN2CCCCC2C)oc2ccc(OC)cc12 (stereo not given) | -10% | -20% | u | 3% | 10% | >57
CN1CCN(c2ncc3ncc(=O)n(Cc4ccc(F)cc4)c3n2)CC1 | -9% | 25µM* | -6% | 1%[11.4 µM] | -5% | x
C=C(C)C(=O)OCC1CN2C(CCC(C)C2c2ccc(Br)cc2)C(=O)O1 (stereo not given) | 9%[11.4 µM] | 1%[11.4 µM] | 11%[11.5 µM] | x | 6%[11.4 µM] | x
CCOC(=O)c1[nH]c2ccc(C)cc2c1NC(=O)CN1CCCCC1 | u | 20µM* | -23% | -3% | -2% | >57
CCOC(=O)c1ccc(NC(=O)c2ccc(CN3CCOCC3)cc2)cc1 | 7% | 7% | 32µM* | -6% | 12% | >57
C=CCn1c(SCC(=O)NCc2ccco2)nc2sc3c(c2c1=O)CCCCC3 | -7% | -13% | -21% | 0% | 4% | >57
Cc1cc(C)c2c(=O)n(CC(=O)N3CCC(N4CCCCC4)CC3)sc2n1 | 0.2µM* | 25µM* | 4% | u | 6% | x
Cc1ccc(NC(=O)c2cc(-c3cccc(O)c3)on2)cc1C | -3% | -3% | 32µM* | -19% | -3% | x
O=C(/C=C(\O)c1ccccc1)c1ccccc1O | x | 2% | -24% | x | -1% | x
Cc1ccc(CN2CC(C(=O)Nc3ccc4c(C)cc(=O)oc4c3)CC2=O)cc1 (stereo not given) | u | 6.3µM* | u | 2% | -1% | >57
CCCn1c(=NC(=O)c2ccc3c(c2)OCO3)c(C#N)cc2c(=O)n3cccc(C)c3nc21 | 9% | 10µM* | 10% | 2% | 2% | >57
C#C[C@@]1(O)CC[C@@H]2[C@@H]3CCC4=C(CCC(=O)C4)[C@H]3CC[C@]21C | 10%[25.6 µM] | -4%[25.6 µM] | u | 1%[25.5 µM] | u | x
NC1=C(O)C(=O)[C@H](c2c[nH]c3ccc(OCc4ccccc4)cc23)O1 | 13%[11.4 µM] | 0%[11.4 µM] | -8%[11.5 µM] | 0%[11.4 µM] | -3%[11.4 µM] | x
CC(=O)Nc1ccc(N/C=C/C(=O)c2ccco2)cc1 | -9% | -10% | -4% | 25µM* | -10% | i
COC(=O)c1ccc2c(c1)N(C)CCS2 | -23% | 32µM* | -22% | 1% | u | x
COc1ccc(C2CC(=O)c3c(O)cc(O[C@H]4OC(COC5OC(C)C(O)C(O)[C@@H]5O)C(O)C(O)C4O)cc3O2)cc1O (stereo not given in full) | x | 1% | -11% | x | -1% | x
CC1(C)Cn2c(nnc2-c2ccccc2)S1 | 0% | 2% | -17% | -2% | 1% | >57
COc1cccc(C(=O)/C=C/Nc2cc(C)ccc2O)c1 | -8% | -26% | u | 7.9µM* | u | 5.6*
O=c1c2c3c(sc2nc2n1CCCCC2)CCCCC3 | u | -3% | x | x | -2% | x

Screening results from PubChem.
